# Experimental data: PubChem BioAssay
# The source made the active and inactive calls. Unless noted, the rule behind the calls is not given here.
# Assays:
# [1] = system: Wnt5a (protein binding on small-molecule microarray); experiment: small molecules binding Wnt5a protein – biophysical, small-molecule microarray, 635/667 nm fluorescence, primary screen (AID 1142); details: 635 nm fluorescence, higher = more signal;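 note: fluorescence read at 667 nm with signal to noise per printed feature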
# [2] = ATP-based viability of Huh7 replicon cells – cell-based, CellTiter-Glo luminescence, basal, 48 h, cytotoxicity control for HCV replication inhibitor project, primary screen (AID 1143); details: higher = more signal, called active from +8 up or from −8 down;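 note: Huh7 hepatoma cells carrying a hepatitis C replication reporter with no stimulus; test concentration not given here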
# [3] = Pseudomonas biofilm growth suppression – PAO1 strain, BacTiter-Glo luminescence, LB-PBS, primary screen (AID 1144); details: P. aeruginosa PAO1 biofilm, 12 h, higher = more signal
# [4] = basal CRE-LacZ reporter activity in PC12 – cell-based, unstimulated, primary screen (AID 1145); details: no forskolin, luminescence, 4.5 h, higher = more signal, called active from +8 up or from −8 down
# [5] = forskolin-driven CRE-LacZ activity in PC12 – cell-based, CRE-LacZ reporter, forskolin-stimulated, primary screen (AID 1146); details: luminescence, 4.5 h, higher = more signal, called active from +8 up or from −8 down;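 note: PC12 cells with 6xCRE LacZ reporter stimulated by forskolin 10 µM; beta-galactosidase reporter signal reflecting CREB driven transcription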
# [6] = target: Streptavidin (Streptomyces avidinii) (UniProt P22629); experiment: compounds binding control protein streptavidin – biophysical, small-molecule microarray, 635/667 nm fluorescence, artefact control for SMM compound annotation, primary screen (AID 1147); details: higher = more signal;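 note: signal reflects streptavidin binding to arrayed compounds as a control protein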
# Streptavidin (Streptomyces avidinii), sequence (P22629 whole entry, looked up): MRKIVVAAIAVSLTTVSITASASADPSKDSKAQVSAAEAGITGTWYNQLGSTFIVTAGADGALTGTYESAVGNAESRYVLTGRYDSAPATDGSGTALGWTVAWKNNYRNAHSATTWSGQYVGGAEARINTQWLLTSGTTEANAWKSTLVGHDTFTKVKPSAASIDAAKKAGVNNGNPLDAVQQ
# [7] = probe aInhba binding on compound microarray – biochemical, small-molecule microarray, 635/667 nm fluorescence, primary screen (AID 1148); details: higher = more signal;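 note: score merges 667nm spot fluorescence with signal-to-noise for antibody binding to printed compounds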
# [8] = target: Torsin-1A (Homo sapiens) (UniProt O14656); experiment: TOR1A wild-type binding on microarray – cell lysate, small-molecule microarray, lysate, 635/667 nm, primary screen (AID 1149); details: COS7 hTOR1A-WT lysate, 635 nm fluorescence, higher = more signal
# Torsin-1A (Homo sapiens), sequence (O14656 whole entry, looked up): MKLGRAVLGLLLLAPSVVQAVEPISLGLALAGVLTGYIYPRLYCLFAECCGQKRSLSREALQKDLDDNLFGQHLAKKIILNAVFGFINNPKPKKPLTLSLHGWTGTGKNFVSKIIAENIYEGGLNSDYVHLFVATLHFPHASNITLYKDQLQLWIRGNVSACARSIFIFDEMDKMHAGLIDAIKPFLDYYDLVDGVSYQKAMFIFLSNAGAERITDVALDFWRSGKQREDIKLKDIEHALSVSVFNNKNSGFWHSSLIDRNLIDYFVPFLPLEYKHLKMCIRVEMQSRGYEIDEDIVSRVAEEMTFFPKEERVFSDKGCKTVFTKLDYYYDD
# [9] = target: Torsin-1A (Homo sapiens) (UniProt O14656); experiment: torsin A mutant lysate binding on microarrays – cell lysate, small-molecule microarray, COS7 lysate, 635/667 nm fluorescence, primary screen (AID 1150); details: COS7 hTOR1A mutant lysate, 635 nm fluorescence, higher = more signal;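 note: score pools 667 nm emission and signal to noise measuring lysate protein binding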
# [10] = system: Sonic hedgehog protein (Shh); experiment: Sonic hedgehog microarray binding compounds – biochemical, small-molecule microarray, 635/667 nm fluorescence, primary screen (AID 1151); details: 635 nm fluorescence, higher = more signal;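 note: Shh protein binding to compounds spotted on small-molecule microarray slides; score combines spot fluorescence intensity with signal-to-noise across triplicate slides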
# [11] = optical density shifts of acrAB sulA E. coli – strain DRC41, OD650, 48 h, E. coli filamentation inducer project, primary screen (AID 1152); details: higher = more signal, called active from +8 up or from −8 down;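 note: E. coli MC1000 strain DRC41 lacking acrAB efflux pump and sulA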
# [12] = probe aLefty1 binding on compound microarray – biochemical, small-molecule microarray, 635/667 nm fluorescence, primary screen (AID 1153); details: higher = more signal;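 note: score merges spot fluorescence with signal-to-noise ratio from the scanned slide images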
# [13] = plasmodial surface anion channel blockers, osmotic lysis – cell-based, P. falciparum Indochina, OD700, 1 h, primary screen (AID 1154); details: P. falciparum Indochina infected RBC osmotic lysis, higher = more signal, called active from +8 up or from −8 down
# [14] = plasmodial surface anion channel blockers, osmotic lysis – cell-based, P. falciparum Indochina, OD700, 2 h, primary screen (AID 1155);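 note: lysis reports solute entry through the parasite surface anion channel PSAC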; details: P. falciparum Indochina infected erythrocytes, higher = more signal, called active from +8 up or from −8 down
# [15] = changes in parasitized red cell lysis, either direction – P. falciparum Indochina, OD700, 3 h, PSAC antagonist project, primary screen (AID 1156); details: P. falciparum-infected erythrocytes, osmotic lysis, higher = more signal, called active from +8 up or from −8 down
# [16] = plasmodial surface anion channel blockers, osmotic lysis – cell-based, P. falciparum Indochina, OD700, 18 h, primary screen (AID 1157); details: P. falciparum Indochina infected erythrocytes, osmotic lysis OD700, 18 h; higher = more signal, called active from +8 up or from −8 down
# [17] = S6 kinase pathway phospho-S6 level changes – cell-based, A549, cytoblot, luminescence, serum-stimulated, primary screen (AID 1158); details: 5 h, higher = more signal;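 note: serum-stimulated A549 lung adenocarcinoma cells; signal is phosphorylated S6 detected by cytoblot immunostaining with HRP secondary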
# [18] = target: NADPH oxidase 2 (Homo sapiens) (UniProt P04839); experiment: compounds shifting NOX2 Amplex Red fluorescence – cell-based, HEK293-NOX2, PMA-stimulated, NOX inhibitor project, primary screen (AID 1159); details: 45 min, higher = more signal, called active from +8 up or from −8 down; note: test concentration not given here
# NADPH oxidase 2 (Homo sapiens), sequence (P04839 whole entry, looked up): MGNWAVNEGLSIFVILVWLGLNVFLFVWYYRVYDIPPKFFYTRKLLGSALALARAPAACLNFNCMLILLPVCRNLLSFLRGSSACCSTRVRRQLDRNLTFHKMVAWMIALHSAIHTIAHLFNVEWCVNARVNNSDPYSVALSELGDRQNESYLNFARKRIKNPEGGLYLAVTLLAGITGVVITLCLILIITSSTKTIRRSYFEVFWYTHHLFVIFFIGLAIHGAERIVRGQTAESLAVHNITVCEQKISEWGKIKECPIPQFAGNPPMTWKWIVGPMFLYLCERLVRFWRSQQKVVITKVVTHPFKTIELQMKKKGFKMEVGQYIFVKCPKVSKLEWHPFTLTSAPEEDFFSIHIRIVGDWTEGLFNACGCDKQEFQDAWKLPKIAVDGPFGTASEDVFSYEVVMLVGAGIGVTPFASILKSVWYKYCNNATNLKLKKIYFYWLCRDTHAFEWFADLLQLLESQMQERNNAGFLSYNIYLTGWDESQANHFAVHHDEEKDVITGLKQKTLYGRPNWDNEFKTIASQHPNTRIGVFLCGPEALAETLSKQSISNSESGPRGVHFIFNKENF
# [19] = target: NADPH oxidase 4 (Homo sapiens) (UniProt Q9NPH5); experiment: compounds shifting NOX4 Amplex Red fluorescence – cell-based, HEK293-NOX4, tetracycline-induced, NOX inhibitor project, primary screen (AID 1160); details: HEK293-NOX4, Amplex Red H2O2 fluorescence, 45 min; higher = more signal, called active from +8 up or from −8 down
# NADPH oxidase 4 (Homo sapiens), sequence (Q9NPH5 whole entry, looked up): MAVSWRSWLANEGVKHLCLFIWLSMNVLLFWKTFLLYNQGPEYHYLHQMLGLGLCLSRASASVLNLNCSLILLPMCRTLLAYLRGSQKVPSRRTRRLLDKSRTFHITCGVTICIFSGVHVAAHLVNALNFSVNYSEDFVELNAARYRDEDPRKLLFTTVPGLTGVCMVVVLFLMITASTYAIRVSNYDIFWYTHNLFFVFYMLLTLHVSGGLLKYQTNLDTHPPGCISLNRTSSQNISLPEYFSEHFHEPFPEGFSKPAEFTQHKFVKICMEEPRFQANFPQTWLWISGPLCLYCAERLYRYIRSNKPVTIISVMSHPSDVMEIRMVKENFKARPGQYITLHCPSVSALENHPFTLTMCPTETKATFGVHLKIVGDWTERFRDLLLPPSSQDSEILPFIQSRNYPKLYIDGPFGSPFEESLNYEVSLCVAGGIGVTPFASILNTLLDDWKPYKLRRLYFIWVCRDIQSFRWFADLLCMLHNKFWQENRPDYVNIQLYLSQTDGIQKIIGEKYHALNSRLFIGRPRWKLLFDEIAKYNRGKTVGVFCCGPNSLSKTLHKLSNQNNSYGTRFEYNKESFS
# [20] = target: NADPH oxidase 5 (Homo sapiens) (UniProt Q96PH1); experiment: compounds shifting NOX5 Amplex Red fluorescence – cell-based, HEK293-NOX5, NOX inhibitor project, primary screen (AID 1161); details: HEK293-NOX5, ionomycin, 45 min, higher = more signal
# NADPH oxidase 5 (Homo sapiens), sequence (Q96PH1 whole entry, looked up): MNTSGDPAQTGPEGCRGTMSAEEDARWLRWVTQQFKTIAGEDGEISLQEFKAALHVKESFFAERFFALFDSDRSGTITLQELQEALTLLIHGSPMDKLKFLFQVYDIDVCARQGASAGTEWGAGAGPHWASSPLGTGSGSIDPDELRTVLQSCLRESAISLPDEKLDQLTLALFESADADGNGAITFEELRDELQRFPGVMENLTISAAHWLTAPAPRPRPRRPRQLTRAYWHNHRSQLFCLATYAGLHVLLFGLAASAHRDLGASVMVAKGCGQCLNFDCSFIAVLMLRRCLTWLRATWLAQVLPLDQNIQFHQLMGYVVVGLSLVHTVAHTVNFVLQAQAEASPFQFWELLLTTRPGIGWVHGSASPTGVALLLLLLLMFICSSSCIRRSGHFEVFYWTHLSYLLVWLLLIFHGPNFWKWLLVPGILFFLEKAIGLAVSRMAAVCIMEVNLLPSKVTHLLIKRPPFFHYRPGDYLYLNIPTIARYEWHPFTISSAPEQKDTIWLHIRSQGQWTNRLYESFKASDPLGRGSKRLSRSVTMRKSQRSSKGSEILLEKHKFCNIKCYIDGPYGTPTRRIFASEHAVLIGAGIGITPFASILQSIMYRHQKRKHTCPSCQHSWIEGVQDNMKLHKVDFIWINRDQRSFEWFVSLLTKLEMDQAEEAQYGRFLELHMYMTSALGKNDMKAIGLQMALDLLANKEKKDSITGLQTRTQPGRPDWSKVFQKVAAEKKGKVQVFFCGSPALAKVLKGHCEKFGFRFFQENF
Structure (SMILES),composite z-score [1],z-score [2],z-score [3],z-score [4],z-score [5],composite z-score [6],composite z-score [7],composite z-score [8],composite z-score [9],composite z-score [10],z-score [11],composite z-score [12],z-score [13],z-score [14],z-score [15],z-score [16],z-score [17],z-score [18],z-score [19],z-score [20]
CCOC(=O)[C@H](Cc1ccccc1)NC(=O)CCC1CC(OC(=O)NCc2cccc3ccccc23)CC2(CCCC(COC(=O)NCCC(C)C)O2)O1 (stereo not given in full),-0.0404,0.0896 (inactive),-0.863 (inactive),-0.525 (inactive),0.214 (inactive),1.8,-0.231,1.5,-0.359,-0.226,0.165 (inactive),-0.0733,15.9 (active),1.95 (inactive),-2.04 (inactive),-0.492 (inactive),0.255,1.59 (inactive),1.24 (inactive),0.101
CO[C@H]1COC(=O)CC=C[C@H](C)[C@@H](OC)COC(=O)[C@H](C)COC(=O)CC=C[C@@H]1C,-0.144,-0.0417 (inactive),-0.165 (inactive),-0.93 (inactive),-0.724 (inactive),-0.127,-0.208,1.1,1.01,1.93,0.79 (inactive),-0.146,-0.0428 (inactive),0.202 (inactive),0.523 (inactive),0.13 (inactive),0.333,-0.165 (inactive),0.297 (inactive),-0.12
COC(=O)CC=C[C@@H](C)[C@@H](C=NOCC[C@@H]1C=C[C@H](OC(C)=O)[C@@H](COC(C)=O)O1)OC,0.38,0.309 (inactive),0.711 (inactive),-0.557 (inactive),0.0921 (inactive),-0.227,0.0565,0.563,0.359,0.19,-0.35 (inactive),-0.0969,0.551 (inactive),0.239 (inactive),-0.5 (inactive),0.171 (inactive),-0.801,0.464 (inactive),0.934 (inactive),0.855
CCOC(=O)[C@H](Cc1ccccc1)NC(=O)CCC1CC(OC(=O)NCCc2ccc(F)cc2)CC2(CCCC(COC(=O)NCCc3ccc(Cl)cc3)O2)O1 (stereo not given in full),0.108,-0.0147 (inactive),-0.288 (inactive),-0.526 (inactive),0.483 (inactive),0.391,-0.0494,0.371,0.837,0.726,0.0991 (inactive),-0.0244,1.13 (inactive),-0.525 (inactive),0.056 (inactive),0.126 (inactive),0.406,0.526 (inactive),0.311 (inactive),1.13
C#CCCCON=C1C[C@@H](O)[C@@H](O)[C@@H]2[C@@H]3C(=O)N(CCC(=O)OCC)C(=O)[C@@H]3CC[C@H]12,0.104,-1.42 (inactive),1.11 (inactive),-0.295 (inactive),0.783 (inactive),0.873,-0.0736,0.0183,0.36,1.65,0.756 (inactive),0.105,1.08 (inactive),-1.4 (inactive),0.792 (inactive),-1.51 (inactive),1.76,-2.03 (inactive),0.213 (inactive),-0.949
CC(C)CCN1CCc2nc(COc3ccccc3)c3c(c2C1)CO[C@@H](C)C3,0.0335,-0.265 (inactive),-0.372 (inactive),3.36 (inactive),-1.3 (inactive),0.414,0.0649,0.335,0.434,-0.284,-0.152 (inactive),0.0768,3.22 (inactive),0.326 (inactive),0.331 (inactive),0.101 (inactive),-0.356,1.2 (inactive),0.131 (inactive),0.242
COC(=O)CC=C[C@@H](C)[C@@H](C=NOC[C@H]1O[C@H](c2ccccc2)C=C[C@@H]1Oc1ccc(OC)cc1)OC,0.0372,-0.193 (inactive),0.257 (inactive),1.34 (inactive),0.611 (inactive),-0.682,-0.208,-0.52,-0.305,0.161,-0.425 (inactive),-0.148,4.7 (inactive),1.15 (inactive),-0.469 (inactive),0.393 (inactive),-0.516,-0.323 (inactive),0.338 (inactive),-0.549
C#CCCCON=C1C[C@@H](O)[C@@H](O)[C@@H]2[C@@H]3C(=O)N(Cc4ccccc4)C(=O)[C@@H]3CC[C@@H]12,0.087,-0.0439 (inactive),0.943 (inactive),-0.476 (inactive),0.174 (inactive),-0.382,-0.0675,0.103,0.0159,-0.523,0.292 (inactive),-0.0479,0.564 (inactive),0.579 (inactive),-0.292 (inactive),0.06 (inactive),-0.507,-0.727 (inactive),0.47 (inactive),0.551
